Measurements published in the supplement of paper PMC12645437, “Orthogonal IMiD-Degron Pairs Induce Selective Protein Degradation in Cells” (ACS Chemical Biology, 2025).
Whole data set: some 8,300 sequences, median “log2 fold change of degron read counts, EGFP-low vs EGFP+ sorted cells (limma voom), compound-induced degradation” near -1.1, cut for the highest 2% near 3.2. For the sample, the highest values were picked, then their nearest neighbours and some sequences at random.

T1: CRBN, Q96SW2
T1 chain: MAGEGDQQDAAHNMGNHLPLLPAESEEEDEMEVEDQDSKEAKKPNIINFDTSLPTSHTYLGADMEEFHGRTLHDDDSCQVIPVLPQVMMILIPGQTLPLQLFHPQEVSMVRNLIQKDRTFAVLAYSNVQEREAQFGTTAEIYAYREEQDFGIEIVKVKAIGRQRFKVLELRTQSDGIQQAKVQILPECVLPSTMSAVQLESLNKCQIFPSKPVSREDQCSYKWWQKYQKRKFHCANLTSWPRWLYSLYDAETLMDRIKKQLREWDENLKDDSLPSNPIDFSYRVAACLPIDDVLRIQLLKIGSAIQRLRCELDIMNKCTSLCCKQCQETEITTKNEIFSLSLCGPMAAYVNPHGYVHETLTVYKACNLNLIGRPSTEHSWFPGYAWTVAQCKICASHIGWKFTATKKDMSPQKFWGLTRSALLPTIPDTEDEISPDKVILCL


Target: T1, CRBN, Q96SW2
Assay: log2 fold change of degron read counts, EGFP-low vs EGFP+ sorted cells (limma voom), compound-induced degradation; higher = more compound-induced degradation of the degron-EGFP fusion; degrons are variants of IKZF1/3 zinc finger 2; compound dose not given here
Details: Jurkat, 18 h
Method: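 Pooled library of 8380 IKZF3 ZF2 degron mutants (positions 146-167 varied within the IKZF3 130-189 degron; only the varied core is printed, flanks not printed) fused to EGFP with IRES-mCherry, lentivirally expressed in Jurkat cells. mCherry+ cells were treated with one IMiD compound for 18 h (dose not stated) and FACS-sorted into EGFP-low and EGFP+ populations. Degron sequences were counted by NGS, and log2FC (EGFP-low vs EGFP+) was estimated by limma voom over 3 biological replicates.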

[1] = compound: compound 19 (5-tert-butyl-thalidomide)
[2] = compound: compound 22 (5-morpholino-thalidomide)
[3] = compound: compound 33 (diphenyl IMiD analogue)
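Further: pooled lentiviral library of zinc finger degron-EGFP fusions in mCherry-positive Jurkat cells, FACS-sorted after compound exposure, with degron abundance counted by next-generation sequencing.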

Sequence	log2 fold change of degron read counts [1]	log2 fold change of degron read counts [2]	log2 fold change of degron read counts [3]	log2 fold change of degron read counts (compound: thalidomide)
FFCPICGRMFTQKGNLLRHIKL [46F_47F_49P_50I_52G_53R_54M_55F_67L_, Q9UKT9]	0.209	-0.113	0.441	-0.935
FHCNICGAQFTQKGNLLRHIKL [46F_47H_49N_50I_52G_53A_54Q_55F_67L_, Q9UKT9]	0.655	1.29	1.05	-0.181
FYCEICGRCFTQKGNLLRHIKL [46F_47Y_49E_50I_52G_53R_54C_55F_67L_, Q9UKT9]	0.939	0.533	1.13	-0.963
FKCEQCGAVFTQKGNLLRHIKL [46F_47K_49E_50Q_52G_53A_54V_55F_67L_, Q9UKT9]	-3.73	-2.96	-3.73	-3.19
FKCNQCGAVFTQKGNLLRHIKL [46F_47K_49N_50Q_52G_53A_54V_55F_67L_, Q9UKT9]	-2.58	-2.71	-3.07	-2.52
LCCNQCGFACTQKGNLLRHIKL [46L_47C_49N_50Q_52G_53F_54A_55C_67L_, Q9UKT9]	-1.66	-2.13	-1.86	-1.41
FICNQCGRGFTQKGNLLRHIKL [46F_47I_49N_50Q_52G_53R_54G_55F_67L_, Q9UKT9]	-3.02	-3.8	-3.62	-2.96
FVCNQCGRLFTQKGNLLRHIKL [46F_47V_49N_50Q_52G_53R_54L_55F_67L_, Q9UKT9]	-1.99	-2.78	-1.99	-1.68
FLCPVCGAAFTQKGNLLRHIKL [46F_47L_49P_50V_52G_53A_54A_55F_67L_, Q9UKT9]	0.86	0.132	1.81	1.42
FRCPVCGAAFTQKGNLLRHIKL [46F_47R_49P_50V_52G_53A_54A_55F_67L_, Q9UKT9]	2.21	2.41	2.44	2.31
FYCDVCGAAFTQKGNLLRHIKL [46F_47Y_49D_50V_52G_53A_54A_55F_67L_, Q9UKT9]	2.59	2.94	1.59	-1.42
FACPVCGAAFTQKGNLLRHIKL [46F_47A_49P_50V_52G_53A_54A_55F_67L_, Q9UKT9]	3.6	2.87	1.74	1.56
FVCDVCGAAFTQKGNLLRHIKL [46F_47V_49D_50V_52G_53A_54A_55F_67L_, Q9UKT9]	-0.53	1.92	0.755	1.42
FWCDVCGAAFTQKGNLLRHIKL [46F_47W_49D_50V_52G_53A_54A_55F_67L_, Q9UKT9]	2.61	3.37	1.17	-0.68
FVCNQCGARFTQKGNLLRHIKL [46F_47V_49N_50Q_52G_53A_54R_55F_67L_, Q9UKT9]	-2.15	-2.17	-1.37	-0.598
FRCNQCGHEFTQKGNLLRHIKL [46F_47R_49N_50Q_52G_53H_54E_55F_67L_, Q9UKT9]	-3.26	-3.83	-3.1	-2.88
FDCPICGHIFTQKGNLLRHIKL [46F_47D_49P_50I_52G_53H_54I_55F_67L_, Q9UKT9]	-2.28	-2.43	-1.8	-1.37

Sequence	log2 fold change of degron read counts [1]	log2 fold change of degron read counts [2]	log2 fold change of degron read counts [3]	log2 fold change of degron read counts (compound: thalidomide)
LACPICGFWCTQKGNLLRHIKL [46L_47A_49P_50I_52G_53F_54W_55C_67L_, Q9UKT9]	2.95	2.34	2.58	2.45
FICEQCGAIFTQKGNLLRHIKL [46F_47I_49E_50Q_52G_53A_54I_55F_67L_, Q9UKT9]	-2.04	-1.4	-0.144	-0.929
FMCEICGRLFTQKGNLLRHIKL [46F_47M_49E_50I_52G_53R_54L_55F_67L_, Q9UKT9]	-2.26	-3.02	-1.18	-0.917
FNCPICGHCFTQKGNLLRHIKL [46F_47N_49P_50I_52G_53H_54C_55F_67L_, Q9UKT9]	-2.1	-3.11	-1.84	-2.15
FNCDICGAWFTQKGNLLRHIKL [46F_47N_49D_50I_52G_53A_54W_55F_67L_, Q9UKT9]	-1.24	-2.06	-2.22	-2.05
FACPVCGASFTQKGNLLRHIKL [46F_47A_49P_50V_52G_53A_54S_55F_67L_, Q9UKT9]	3.54	2.15	1.39	1.39
FQCPVCGASFTQKGNLLRHIKL [46F_47Q_49P_50V_52G_53A_54S_55F_67L_, Q9UKT9]	2.35	2.72	2.38	3.6
FECPVCGASFTQKGNLLRHIKL [46F_47E_49P_50V_52G_53A_54S_55F_67L_, Q9UKT9]	1.95	-0.732	2.2	2.9
FDCPVCGASFTQKGNLLRHIKL [46F_47D_49P_50V_52G_53A_54S_55F_67L_, Q9UKT9]	2.73	0.654	1.35	1.92
FMCPVCGASFTQKGNLLRHIKL [46F_47M_49P_50V_52G_53A_54S_55F_67L_, Q9UKT9]	1.06	2.04	2.75	2.02
FSCPVCGASFTQKGNLLRHIKL [46F_47S_49P_50V_52G_53A_54S_55F_67L_, Q9UKT9]	3.33	2.24	2.42	1.71
FFCPVCGASFTQKGNLLRHIKL [46F_47F_49P_50V_52G_53A_54S_55F_67L_, Q9UKT9]	3.04	3.18	2.27	1.42
FGCPVCGASFTQKGNLLRHIKL [46F_47G_49P_50V_52G_53A_54S_55F_67L_, Q9UKT9]	3.39	2.36	2.57	1.08
FTCPVCGASFTQKGNLLRHIKL [46F_47T_49P_50V_52G_53A_54S_55F_67L_, Q9UKT9]	1.45	2.72	2.67	2.79
FNCPVCGASFTQKGNLLRHIKL [46F_47N_49P_50V_52G_53A_54S_55F_67L_, Q9UKT9]	2.78	1.17	1.06	0.433
FKCPVCGASFTQKGNLLRHIKL [46F_47K_49P_50V_52G_53A_54S_55F_67L_, Q9UKT9]	1.07	-1.4	-1.51	0.152
FVCPVCGASFTQKGNLLRHIKL [46F_47V_49P_50V_52G_53A_54S_55F_67L_, Q9UKT9]	0.217	2.83	2.01	2.79
